Test results taken from publication PMC5540273 (PLoS ONE, 2017).

Assays:
Settings in all cases: concentration: 1 μM, replicates: in singlicate; n = 1
CDK3 = system: CDK3
CDK4-cyclinD1 = system: CDK4-cyclinD1
CDK4-cyclinD3 = system: CDK4-cyclinD3
CDK4 = system: CDK4
CDK5 = system: CDK5
CDK7 = system: CDK7
CDK8 = system: CDK8
CDK9 = system: CDK9
CDKL1 = system: CDKL1
CDKL2 = system: CDKL2
CDKL3 = system: CDKL3
CDKL5 = system: CDKL5
CHEK1 = system: CHEK1
CHEK2 = system: CHEK2
CIT = system: CIT
CLK1 = system: CLK1
CLK2 = system: CLK2
CLK3 = system: CLK3
CLK4 = system: CLK4
CSF1R-autoinhibited = system: CSF1R-autoinhibited
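Further: KINOMEscan kinase panel screen.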

Compound | %Inh (CDK3) | %Inh (CDK4-cyclinD1) | %Inh (CDK4-cyclinD3) | %Inh (CDK4) | %Inh (CDK5) | %Inh (CDK7) | %Inh (CDK8) | %Inh (CDK9) | %Inh (CDKL1) | %Inh (CDKL2) | %Inh (CDKL3) | %Inh (CDKL5) | %Inh (CHEK1) | %Inh (CHEK2) | %Inh (CIT) | %Inh (CLK1) | %Inh (CLK2) | %Inh (CLK3) | %Inh (CLK4) | %Inh (CSF1R-autoinhibited)
Cc1cccc(-c2nc(Nc3ccc4c(cnn4C)c3)c3ccccc3n2)n1 [GW876731] | 0% | 0% | 0% | 1% | 0% | 11% | 0% | 0% | 0% | 23% | 12% | 0% | 0% | 0% | 12% | 0% | 10% | 0% | 0% | 0%
COc1ccc(-c2cc3c(C)nc(N)nc3n([C@H]3CC[C@H](O)CC3)c2=O)cn1 | 8% | 0% | 0% | 0% | 0% | 7% | 0% | 0% | 0% | 0% | 0% | 0% | 0% | 13% | 0% | 0% | 0% | 0% | 0% | 6%
CC(C)(C)c1ccc(C(=O)Nc2cn3cc(-c4ccccc4)ccc3n2)cc1 | 12% | 14% | 0% | 0% | 0% | 5% | 5% | 6% | 29% | 5% | 0% | 0% | 4% | 0% | 2% | 33% | 7% | 9% | 7% | 0%
CCCC(=O)Nc1n[nH]c2ncc(-c3cccc4ccccc34)cc12 [SB-642057] | 51% | 0% | 37% | 0% | 0% | 0% | 7% | 0% | 10% | 0% | 0% | 3% | 0% | 0% | 1% | 30% | 0% | 0% | 8% | 0%
Cl.c1ccc(Cn2cnc3cc(Nc4ncnc5ccccc45)ccc32)cc1 [GW272142] | 0% | 0% | 1% | 28% | 0% | 0% | 21% | 0% | 6% | 9% | 0% | 0% | 0% | 0% | 0% | 27% | 0% | 72% | 20% | 0%
Cc1ccc(Oc2ccc(Nc3ncnc4cc[nH]c34)cc2C)cn1 | 0% | 4% | 0% | 29% | 9% | 40% | 0% | 10% | 1% | 0% | 3% | 3% | 6% | 22% | 57% | 0% | 0% | 0% | 24% | 0%
Cc1c(Cn2c(C)nn3c(=O)cc(N4CCO[C@H](C)C4)nc23)cccc1C(F)(F)F [GSK2373690] | 18% | 0% | 0% | 0% | 0% | 0% | 13% | 0% | 3% | 24% | 0% | 7% | 2% | 0% | 1% | 27% | 16% | 23% | 32% | 0%
O=C(Nc1n[nH]c2nc(-c3ccccc3)c(Cl)cc12)C1CC1 [SB-734909] | 0% | 0% | 0% | 9% | 0% | 15% | 3% | 0% | 41% | 35% | 2% | 0% | 0% | 22% | 0% | 0% | 0% | 15% | 0% | 0%
Nc1ncnc2c1ncn2-c1ccc(Cl)cc1 [AH2635] | 0% | 0% | 0% | 42% | 0% | 0% | 33% | 0% | 0% | 6% | 0% | 0% | 0% | 0% | 26% | 28% | 19% | 0% | 3% | 0%
Nc1n[nH]c2ncc(-c3ccccc3)cc12 [SB-517081] | 26% | 0% | 5% | 23% | 0% | 0% | 0% | 0% | 8% | 34% | 0% | 0% | 12% | 0% | 29% | 21% | 0% | 0% | 66% | 0%
